According to PubChem BioAssay (Tox21):
Inconclusive results are not listed. Calls of active or inactive are those of the source. Unless noted, calls follow the shape of the dose curve; as a rule, active = well fitted curve in the direction sought with a large enough effect in the repeat runs; inconclusive = weak or mixed curves; inactive = no such curve, though single readings can be large; an effect the other way counts as inactive or inconclusive.

Legend:
[1] = A CellTox Green Cytotoxicity Assay to monitor cytotoxicity in HepG2 cells - 0 hour (AID 1224882); also: nearly all actives have a fitted effect of over 35% in size
In short: (§1)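 Fluorescent DNA-binding dye, 600 HepG2 cells/well, 5 h preincubation then compound in DMSO; same plates read at 0–40 h, 37 C.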

[2] = A CellTox Green Cytotoxicity Assay to monitor cytotoxicity in HepG2 cells - 32 hour (AID 1224883); also: nearly all actives have a fitted effect of over 50% in size
In short: as §1

[3] = A CellTox Green Cytotoxicity Assay to monitor cytotoxicity in HEK293 cells - 8 hour (AID 1224884); also: nearly all actives have a fitted effect of over 35% in size
In short: (§2)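 Homogeneous no-lysis format: HEK293 cell suspension mixed with CellTox Green reagent, seeded, incubated 5 h at 37 C/5% CO2, then dosed by pintool with compound in DMSO.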

[4] = qHTS RealTime-Glo MT Cell Viability Assay in HepG2 cells - 16 hour (AID 1224885); also: nearly all actives have a fitted effect of over 50% in size
In short: (§3)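 Cells + NanoLuc/prosubstrate dispensed (600 cells/well) → 5 h at 37 C/5% CO2 → compounds in DMSO transferred → 40 h incubation at 37 C, luminescence read at 0, 8, 16, 24, 32, 40 h.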

[5] = qHTS RealTime-Glo MT Cell Viability Assay in HEK293 cells - 24 hour (AID 1224886); also: nearly all actives have a fitted effect of over 50% in size; also: potency is read from the fitted curve at half-maximal effect
In short: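 Tox21 10K qHTS, HEK293, 600 cells/well, RealTime-Glo reagent co-dispensed with cells; 5 h preincubation, compound by pintool, 37 C, luminescence at 0–40 h.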

[6] = qHTS RealTime-Glo MT Cell Viability Assay in HEK293 cells - 8 hour (AID 1224887); also: top concentration of the series differs between compounds; nearly all actives have a fitted effect of over 50% in size
In short: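 Measured as luminescence from the same continuously cultured HEK293 wells at successive time points (0, 8, 16, 24, 32, 40 h) after compound addition. Reagent present from seeding; dosing at 5 h; incubation 37 C.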

[7] = A CellTox Green Cytotoxicity Assay to monitor cytotoxicity in HEK293 cells - 16 hour (AID 1224888); also: nearly all actives have a fitted effect of over 35% in size
In short: as §2

[8] = qHTS RealTime-Glo MT Cell Viability Assay in HepG2 cells - 0 hour (AID 1224889); also: nearly all actives have a fitted effect of over 50% in size
In short: as §3

[9] = qHTS assay to identify small molecule antagonists of the estrogen receptor alpha (ER-alpha) signaling pathway using the BG1 cell line in the presence of 0.1 nM 17-beta-estradiol - cell viability counter screen (AID 1259241); also: nearly all actives have a fitted effect of over 40% in size
In short: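 Cytotoxicity counter-screen: live-cell protease activity measured by fluorescence (30 min reagent step) in the same wells. Cells were VM7Luc4E2 with endogenous ER-alpha and ERE-driven luciferase, treated 22 hr at 37C alongside 0.1 nM 17beta-estradiol final.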

[10] = qHTS assay to identify small molecule antagonists of the androgen receptor (AR) signaling pathway using the MDA cell line in the presence of 0.5 nM R1881 - cell viability counter screen (AID 1259242); also: nearly all actives have a fitted effect of over 45% in size
In short: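 Human breast carcinoma MDA-kb2 cells, cultured without CO2, receive compounds alongside 0.5 nM (final) R1881 agonist. After 16 hr at 37C, viability is taken as live-cell protease signal.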

[11] = molecular target: Estrogen receptor (Homo sapiens) (UniProt P03372); experiment: qHTS assay to identify small molecule antagonists of the estrogen receptor alpha (ER-alpha) signaling pathway using the BG1 cell line in the presence of 0.1 nM 17-beta-estradiol (AID 1259244); also: nearly all actives have a fitted effect of over 50% in size
Chain of Estrogen receptor (Homo sapiens) (P03372 whole entry, looked up): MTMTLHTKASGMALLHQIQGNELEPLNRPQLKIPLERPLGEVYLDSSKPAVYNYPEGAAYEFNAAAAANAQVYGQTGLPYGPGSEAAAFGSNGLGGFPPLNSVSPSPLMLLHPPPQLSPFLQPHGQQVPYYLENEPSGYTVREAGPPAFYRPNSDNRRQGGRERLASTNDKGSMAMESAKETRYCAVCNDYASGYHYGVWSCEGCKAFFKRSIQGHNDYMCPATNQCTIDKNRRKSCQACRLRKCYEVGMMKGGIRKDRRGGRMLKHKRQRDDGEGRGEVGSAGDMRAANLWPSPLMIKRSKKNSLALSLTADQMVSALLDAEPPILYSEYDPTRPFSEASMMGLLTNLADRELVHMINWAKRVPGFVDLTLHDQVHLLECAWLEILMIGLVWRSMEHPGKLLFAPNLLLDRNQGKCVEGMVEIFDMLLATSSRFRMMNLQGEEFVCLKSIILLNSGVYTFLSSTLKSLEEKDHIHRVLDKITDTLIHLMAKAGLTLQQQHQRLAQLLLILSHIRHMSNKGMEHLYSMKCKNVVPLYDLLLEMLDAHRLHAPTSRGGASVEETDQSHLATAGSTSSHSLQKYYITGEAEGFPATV
In short: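 Seeding of stripped-serum-adapted VM7Luc4E2 cells, 24 h attachment, compound transfer, then 0.1 nM final 17beta-estradiol; after 22 h incubation, ONE-Glo reagent and luminescence reading.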

[12] = qHTS assay to identify small molecule HDAC inhibitors (AID 1259364); also: potency is read from the fitted curve at half-maximal effect;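 also: wild-type HCT-116 cells with endogenous class I/II HDAC activity; nearly all actives have a fitted effect of over 45% in size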
In short: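 After a 2 hr compound incubation (37C, 5% CO2), HCT-116 cells seeded at 1,500/well the day before received HDAC-Glo reagent; signal read as luminescence after 30 min at room temperature.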

[13] = qHTS assay to identify small molecule HDAC inhibitors - cell viability counter screen (AID 1259365)
In short: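 CellTiter-Glo luminescence (30 min, room temperature) reported viability after a 2 h compound exposure at 37 C. Cells: wild-type HCT-116, 1,500 per well, seeded the night before.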

[14] = qHTS assay to identify small molecule agonists of the sonic hedgehog signaling (Shh) pathway - cell viability counter screen (AID 1259366); also: nearly all actives have a fitted effect of over 50% in size
In short: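 Cytotoxicity counter screen: CellTiter-Fluor reagent added after 23 h compound exposure, then 1 h at 37C and fluorescence read. Cells were 3T3 Gli1-Luc, seeded 2,000 per well and dosed 4 h post-plating.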

[15] = qHTS assay to identify small molecule antagonists of the sonic hedgehog signaling (Shh) pathway - cell viability counter screen (AID 1259367); also: nearly all actives have a fitted effect of over 55% in size
In short: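 Conditioned medium drove Shh signaling in 3T3 Gli1-Luc cells exposed to compounds at 37C and 5% CO2. Viability was determined from CellTiter-Fluor fluorescence, with reagent incubated 1 hr after 23 hr of treatment.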

[16] = qHTS assay to identify small molecule agonists of the sonic hedgehog signaling (Shh) pathway (AID 1259368; calls by dose curve;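 also: NIH/3T3-derived 3T3Gli1-Luc cells carrying a stable Gli1-driven firefly luciferase reporter; series mostly up to about 92 µM; nearly all actives have a fitted effect of over 15% in size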)
In short: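 Stable NIH/3T3 Gli1-Luc reporter clone; 24 hr cpd exposure after a 4 hr settling period; luminescence endpoint.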

[17] = qHTS assay to identify small molecule antagonists of the sonic hedgehog signaling (Shh) pathway (AID 1259369; calls by dose curve; also: nearly all actives have a fitted effect of over 45% in size; also: potency is read from the fitted curve at half-maximal effect)
In short: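 Gli1 transcriptional reporter (firefly Luc) in NIH/3T3 background, conditioned-medium activated. 24hr exposure, luminescence endpoint.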

[18] = A CellTox Green Cytotoxicity Assay to monitor cytotoxicity in HepG2 cells - 8 hour (AID 1224890); also: nearly all actives have a fitted effect of over 45% in size
In short: as §1

[19] = molecular target: Androgen receptor (Homo sapiens) (UniProt P10275); experiment: qHTS assay to identify small molecule antagonists of the androgen receptor (AR) signaling pathway using the MDA cell line in the presence of 0.5 nM R1881 (AID 1259243); also: nearly all actives have a fitted effect of over 50% in size
Chain of Androgen receptor (Homo sapiens) (P10275 whole entry, looked up): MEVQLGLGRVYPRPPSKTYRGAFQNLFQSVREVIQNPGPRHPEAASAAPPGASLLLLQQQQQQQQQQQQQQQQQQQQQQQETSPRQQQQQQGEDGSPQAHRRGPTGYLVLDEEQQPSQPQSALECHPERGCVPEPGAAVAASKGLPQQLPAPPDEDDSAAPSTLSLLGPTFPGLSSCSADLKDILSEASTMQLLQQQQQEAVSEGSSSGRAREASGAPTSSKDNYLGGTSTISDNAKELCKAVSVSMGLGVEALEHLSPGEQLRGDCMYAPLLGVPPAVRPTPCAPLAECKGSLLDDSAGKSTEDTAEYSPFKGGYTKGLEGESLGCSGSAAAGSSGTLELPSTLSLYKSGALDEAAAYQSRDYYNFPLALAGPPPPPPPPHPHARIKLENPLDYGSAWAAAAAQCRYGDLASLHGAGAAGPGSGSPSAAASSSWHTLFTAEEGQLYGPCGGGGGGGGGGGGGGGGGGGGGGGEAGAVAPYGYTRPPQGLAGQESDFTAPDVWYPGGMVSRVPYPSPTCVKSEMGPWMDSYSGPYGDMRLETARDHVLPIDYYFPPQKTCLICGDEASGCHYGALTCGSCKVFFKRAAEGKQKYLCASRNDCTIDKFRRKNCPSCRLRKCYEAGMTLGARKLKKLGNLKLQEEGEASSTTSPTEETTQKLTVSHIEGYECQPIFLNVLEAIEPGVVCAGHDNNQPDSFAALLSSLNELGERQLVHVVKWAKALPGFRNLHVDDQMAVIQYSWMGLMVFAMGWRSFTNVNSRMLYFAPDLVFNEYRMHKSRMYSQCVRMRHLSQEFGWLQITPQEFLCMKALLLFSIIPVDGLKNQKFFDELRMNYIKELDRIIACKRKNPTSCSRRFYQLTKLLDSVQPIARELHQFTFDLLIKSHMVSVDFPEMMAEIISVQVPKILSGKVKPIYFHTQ
In short: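 Cells: MDA-kb2 (MMTV-luc). Stimulus: 0.5 nM R1881. Time: 16 hr, 37C, no CO2. Detection: ONE-Glo luminescence after 30 min at RT.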

[20] = qHTS assay to identify small molecule phospholipidosis (PLD) inducers (AID 1259344; active = well fitted curve in the direction sought with a large enough effect; an effect the other way counts as inactive or inconclusive)
In short: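 After 4 h attachment on collagen I, HepG2 cells were dosed with compound alongside LipidTOX Red, kept 24 h at 37 C, fixed, and imaged for lamellar phospholipid pits.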
% is scaled to controls: 0 for no effect and ±100 for the full control effect.

CCCCC(CC)COC(=O)CCCCCCCCC(=O)OCC(CC)CCCC (stereo not drawn)
inactive: Potency [1] | Potency [2] | Potency [3] | Potency [4] | Potency [5] | Potency [6] | Potency [7] | Potency [8] | Potency [9] | Potency [10] | Potency [11] | Potency [12] | Potency [13] | Potency [14] | Potency [15] | outcome [16]

CC(=O)c1cccc([N+](=O)[O-])c1
inactive: Potency [1] | Potency [2] | Potency [3] | Potency [4] | Potency [5] | Potency [6] | Potency [7] | Potency [8] | Potency [9] | Potency [10] | Potency [11] | Potency [12] | Potency [13] | Potency [14] | Potency [15] | outcome [16] | Potency [17]

S=C([S-])NCCNC(=S)[S-].[Mn+2]
inactive: Potency [1] | Potency [2] | Potency [3] | Potency [4] | Potency [6] | Potency [7] | Potency [8] | Potency [18] | Potency [9] | Potency [10] | Potency [12] | Potency [13] | Potency [15] | outcome [16] | Potency [17]

COc1cc2nc(Cl)nc(N)c2cc1OC
inactive: Potency [1] | Potency [2] | Potency [3] | Potency [4] | Potency [7] | Potency [8] | Potency [18] | Potency [9] | Potency [10] | Potency [19] | Potency [11] | Potency [12] | Potency [13] | Potency [14] | Potency [15] | outcome [16]

CN(C)C(=O)NC1(c2ccccc2)CCN(CC[C@@]2(c3ccc(F)c(F)c3)CN(C(=O)c3ccccc3)CCO2)CC1
inactive: Potency [1] | Potency [2] | Potency [3] | Potency [4] | Potency [8] | Potency [18] | Potency [9] | Potency [10] | Potency [12] | Potency [13] | outcome [16]

CC(C)(COC(=O)c1ccccc1)COC(=O)c1ccccc1
inactive: Potency [1] | Potency [2] | Potency [3] | Potency [4] | Potency [7] | Potency [8] | Potency [9] | Potency [10] | Potency [12] | Potency [13] | Potency [14] | Potency [15] | outcome [16] | Potency [17]

CO[C@@H]1[C@H](OC(=O)/C=C/C=C/C=C/C=C/C(=O)O)CC[C@]2(CO2)[C@H]1[C@@]1(C)O[C@@H]1CC=C(C)C
inactive: Potency [1] | Potency [2] | Potency [3] | Potency [4] | Potency [6] | Potency [7] | Potency [8] | Potency [18] | Potency [9] | Potency [10] | Potency [20] | Potency [12] | Potency [13] | Potency [14] | outcome [16]

COc1ccc(C(=O)c2ccc(OC)cc2O)c(O)c1
inactive: Potency [1] | Potency [2] | Potency [3] | Potency [4] | Potency [8] | Potency [18] | Potency [10] | Potency [11] | Potency [13] | Potency [14] | Potency [15] | outcome [16]
active: Potency [5] 24.7 µM | Potency [12] 30.9 µM

CCCCC/C=C\C/C=C\CCCCCCCC(=O)NC(C)c1ccccc1 (stereo not drawn)
inactive: Potency [1] | Potency [2] | Potency [3] | Potency [4] | Potency [5] | Potency [7] | Potency [8] | Potency [18] | Potency [9] | Potency [10] | PLD induction [20] -2.94% [at 7.66 µM] | Potency [12] | Potency [13] | outcome [16]
active: Potency [17] 13.3 µM
